Experimental data taken from the supplement of paper PMC10849652.
Of roughly 8,800 targets only a part is listed; those with a hit were picked by preference. About 0.5% of all pairs of compound and target were hits. A number with no mark means an inactive call.

Tests used:
Assay in all cases: log2 fold change, soluble protein after heating vs DMSO (PISA); higher = thermal stabilisation; K562 lysate, 10 uM; active = over 0.2 and 3.5 SD of the protein, either way, in both replicates (recomputed)
[1] = compound: Cc1cn(-c2cc(NC(=O)c3ccc(C)c(Nc4nccc(-c5cccnc5)n4)c3)cc(C(F)(F)F)c2)cn1 [nilotinib]
Summary of the method: (§1)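 Soluble protein was defined as the supernatant remaining after 21,000xg for 90 min, following pooling of heated aliquots and adjustment to 0.5% NP-40 at 4°C. Before that, crude K562 extract at 1 mg/mL protein in PBS pH 7.4 with 1 mM MgCl2 was treated with 10 μM compound for 30 min and heated for 3 min across 48°C-58°C. Quantification used TMTpro 16plex LC-MS/MS with channel sums equalised, and values are log-two fold changes in thermal stability relative to solvent controls from duplicates.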

[2] = compound: Cc1nc(Nc2n[nH]c3c2CN(C(=O)N[C@H](CN(C)C)c2ccccc2)C3(C)C)c2sccc2n1
Summary of the method: as §1

[3] = compound: Cc1nc(Nc2ncc(C(=O)Nc3c(C)cccc3Cl)s2)cc(N2CCN(CCO)CC2)n1 [dasatinib]
Summary of the method: as §1

[4] = compound: Cc1ncc(-c2ccnc(Nc3ccc(S(C)(=O)=O)cc3)n2)n1C(C)C
Summary of the method: as §1

[5] = compound: Cn1cc(-c2ccc3c(c2)CCN3C(=O)Cc2cccc(C(F)(F)F)c2)c2c(N)ncnc21
Summary of the method: as §1

[6] = compound: Cn1cc(CNCC2CCN(c3ncc(C(=O)NO)cn3)CC2)c2ccccc21 [quisinostat]
Summary of the method: as §1

[7] = compound: Cn1cncc1[C@@](N)(c1ccc(Cl)cc1)c1ccc2c(c1)c(-c1cccc(Cl)c1)cc(=O)n2C [tipifarnib]
Summary of the method: as §1

[8] = compound: NC(=O)Nc1cc(-c2cccc(F)c2)sc1C(=O)N[C@H]1CCCNC1
Summary of the method: as §1

[9] = compound: NC(=O)c1cnc(N[C@@H]2CCCC[C@@H]2N)nc1Nc1cccc(-n2nccn2)c1
Summary of the method: as §1

[10] = compound: NC1(c2ccc(-c3nc4ccn5c(=O)[nH]nc5c4cc3-c3ccccc3)cc2)CCC1
Summary of the method: as §1

Sequence of UniProt Q4G0P3 (Q4G0P3 whole entry, looked up): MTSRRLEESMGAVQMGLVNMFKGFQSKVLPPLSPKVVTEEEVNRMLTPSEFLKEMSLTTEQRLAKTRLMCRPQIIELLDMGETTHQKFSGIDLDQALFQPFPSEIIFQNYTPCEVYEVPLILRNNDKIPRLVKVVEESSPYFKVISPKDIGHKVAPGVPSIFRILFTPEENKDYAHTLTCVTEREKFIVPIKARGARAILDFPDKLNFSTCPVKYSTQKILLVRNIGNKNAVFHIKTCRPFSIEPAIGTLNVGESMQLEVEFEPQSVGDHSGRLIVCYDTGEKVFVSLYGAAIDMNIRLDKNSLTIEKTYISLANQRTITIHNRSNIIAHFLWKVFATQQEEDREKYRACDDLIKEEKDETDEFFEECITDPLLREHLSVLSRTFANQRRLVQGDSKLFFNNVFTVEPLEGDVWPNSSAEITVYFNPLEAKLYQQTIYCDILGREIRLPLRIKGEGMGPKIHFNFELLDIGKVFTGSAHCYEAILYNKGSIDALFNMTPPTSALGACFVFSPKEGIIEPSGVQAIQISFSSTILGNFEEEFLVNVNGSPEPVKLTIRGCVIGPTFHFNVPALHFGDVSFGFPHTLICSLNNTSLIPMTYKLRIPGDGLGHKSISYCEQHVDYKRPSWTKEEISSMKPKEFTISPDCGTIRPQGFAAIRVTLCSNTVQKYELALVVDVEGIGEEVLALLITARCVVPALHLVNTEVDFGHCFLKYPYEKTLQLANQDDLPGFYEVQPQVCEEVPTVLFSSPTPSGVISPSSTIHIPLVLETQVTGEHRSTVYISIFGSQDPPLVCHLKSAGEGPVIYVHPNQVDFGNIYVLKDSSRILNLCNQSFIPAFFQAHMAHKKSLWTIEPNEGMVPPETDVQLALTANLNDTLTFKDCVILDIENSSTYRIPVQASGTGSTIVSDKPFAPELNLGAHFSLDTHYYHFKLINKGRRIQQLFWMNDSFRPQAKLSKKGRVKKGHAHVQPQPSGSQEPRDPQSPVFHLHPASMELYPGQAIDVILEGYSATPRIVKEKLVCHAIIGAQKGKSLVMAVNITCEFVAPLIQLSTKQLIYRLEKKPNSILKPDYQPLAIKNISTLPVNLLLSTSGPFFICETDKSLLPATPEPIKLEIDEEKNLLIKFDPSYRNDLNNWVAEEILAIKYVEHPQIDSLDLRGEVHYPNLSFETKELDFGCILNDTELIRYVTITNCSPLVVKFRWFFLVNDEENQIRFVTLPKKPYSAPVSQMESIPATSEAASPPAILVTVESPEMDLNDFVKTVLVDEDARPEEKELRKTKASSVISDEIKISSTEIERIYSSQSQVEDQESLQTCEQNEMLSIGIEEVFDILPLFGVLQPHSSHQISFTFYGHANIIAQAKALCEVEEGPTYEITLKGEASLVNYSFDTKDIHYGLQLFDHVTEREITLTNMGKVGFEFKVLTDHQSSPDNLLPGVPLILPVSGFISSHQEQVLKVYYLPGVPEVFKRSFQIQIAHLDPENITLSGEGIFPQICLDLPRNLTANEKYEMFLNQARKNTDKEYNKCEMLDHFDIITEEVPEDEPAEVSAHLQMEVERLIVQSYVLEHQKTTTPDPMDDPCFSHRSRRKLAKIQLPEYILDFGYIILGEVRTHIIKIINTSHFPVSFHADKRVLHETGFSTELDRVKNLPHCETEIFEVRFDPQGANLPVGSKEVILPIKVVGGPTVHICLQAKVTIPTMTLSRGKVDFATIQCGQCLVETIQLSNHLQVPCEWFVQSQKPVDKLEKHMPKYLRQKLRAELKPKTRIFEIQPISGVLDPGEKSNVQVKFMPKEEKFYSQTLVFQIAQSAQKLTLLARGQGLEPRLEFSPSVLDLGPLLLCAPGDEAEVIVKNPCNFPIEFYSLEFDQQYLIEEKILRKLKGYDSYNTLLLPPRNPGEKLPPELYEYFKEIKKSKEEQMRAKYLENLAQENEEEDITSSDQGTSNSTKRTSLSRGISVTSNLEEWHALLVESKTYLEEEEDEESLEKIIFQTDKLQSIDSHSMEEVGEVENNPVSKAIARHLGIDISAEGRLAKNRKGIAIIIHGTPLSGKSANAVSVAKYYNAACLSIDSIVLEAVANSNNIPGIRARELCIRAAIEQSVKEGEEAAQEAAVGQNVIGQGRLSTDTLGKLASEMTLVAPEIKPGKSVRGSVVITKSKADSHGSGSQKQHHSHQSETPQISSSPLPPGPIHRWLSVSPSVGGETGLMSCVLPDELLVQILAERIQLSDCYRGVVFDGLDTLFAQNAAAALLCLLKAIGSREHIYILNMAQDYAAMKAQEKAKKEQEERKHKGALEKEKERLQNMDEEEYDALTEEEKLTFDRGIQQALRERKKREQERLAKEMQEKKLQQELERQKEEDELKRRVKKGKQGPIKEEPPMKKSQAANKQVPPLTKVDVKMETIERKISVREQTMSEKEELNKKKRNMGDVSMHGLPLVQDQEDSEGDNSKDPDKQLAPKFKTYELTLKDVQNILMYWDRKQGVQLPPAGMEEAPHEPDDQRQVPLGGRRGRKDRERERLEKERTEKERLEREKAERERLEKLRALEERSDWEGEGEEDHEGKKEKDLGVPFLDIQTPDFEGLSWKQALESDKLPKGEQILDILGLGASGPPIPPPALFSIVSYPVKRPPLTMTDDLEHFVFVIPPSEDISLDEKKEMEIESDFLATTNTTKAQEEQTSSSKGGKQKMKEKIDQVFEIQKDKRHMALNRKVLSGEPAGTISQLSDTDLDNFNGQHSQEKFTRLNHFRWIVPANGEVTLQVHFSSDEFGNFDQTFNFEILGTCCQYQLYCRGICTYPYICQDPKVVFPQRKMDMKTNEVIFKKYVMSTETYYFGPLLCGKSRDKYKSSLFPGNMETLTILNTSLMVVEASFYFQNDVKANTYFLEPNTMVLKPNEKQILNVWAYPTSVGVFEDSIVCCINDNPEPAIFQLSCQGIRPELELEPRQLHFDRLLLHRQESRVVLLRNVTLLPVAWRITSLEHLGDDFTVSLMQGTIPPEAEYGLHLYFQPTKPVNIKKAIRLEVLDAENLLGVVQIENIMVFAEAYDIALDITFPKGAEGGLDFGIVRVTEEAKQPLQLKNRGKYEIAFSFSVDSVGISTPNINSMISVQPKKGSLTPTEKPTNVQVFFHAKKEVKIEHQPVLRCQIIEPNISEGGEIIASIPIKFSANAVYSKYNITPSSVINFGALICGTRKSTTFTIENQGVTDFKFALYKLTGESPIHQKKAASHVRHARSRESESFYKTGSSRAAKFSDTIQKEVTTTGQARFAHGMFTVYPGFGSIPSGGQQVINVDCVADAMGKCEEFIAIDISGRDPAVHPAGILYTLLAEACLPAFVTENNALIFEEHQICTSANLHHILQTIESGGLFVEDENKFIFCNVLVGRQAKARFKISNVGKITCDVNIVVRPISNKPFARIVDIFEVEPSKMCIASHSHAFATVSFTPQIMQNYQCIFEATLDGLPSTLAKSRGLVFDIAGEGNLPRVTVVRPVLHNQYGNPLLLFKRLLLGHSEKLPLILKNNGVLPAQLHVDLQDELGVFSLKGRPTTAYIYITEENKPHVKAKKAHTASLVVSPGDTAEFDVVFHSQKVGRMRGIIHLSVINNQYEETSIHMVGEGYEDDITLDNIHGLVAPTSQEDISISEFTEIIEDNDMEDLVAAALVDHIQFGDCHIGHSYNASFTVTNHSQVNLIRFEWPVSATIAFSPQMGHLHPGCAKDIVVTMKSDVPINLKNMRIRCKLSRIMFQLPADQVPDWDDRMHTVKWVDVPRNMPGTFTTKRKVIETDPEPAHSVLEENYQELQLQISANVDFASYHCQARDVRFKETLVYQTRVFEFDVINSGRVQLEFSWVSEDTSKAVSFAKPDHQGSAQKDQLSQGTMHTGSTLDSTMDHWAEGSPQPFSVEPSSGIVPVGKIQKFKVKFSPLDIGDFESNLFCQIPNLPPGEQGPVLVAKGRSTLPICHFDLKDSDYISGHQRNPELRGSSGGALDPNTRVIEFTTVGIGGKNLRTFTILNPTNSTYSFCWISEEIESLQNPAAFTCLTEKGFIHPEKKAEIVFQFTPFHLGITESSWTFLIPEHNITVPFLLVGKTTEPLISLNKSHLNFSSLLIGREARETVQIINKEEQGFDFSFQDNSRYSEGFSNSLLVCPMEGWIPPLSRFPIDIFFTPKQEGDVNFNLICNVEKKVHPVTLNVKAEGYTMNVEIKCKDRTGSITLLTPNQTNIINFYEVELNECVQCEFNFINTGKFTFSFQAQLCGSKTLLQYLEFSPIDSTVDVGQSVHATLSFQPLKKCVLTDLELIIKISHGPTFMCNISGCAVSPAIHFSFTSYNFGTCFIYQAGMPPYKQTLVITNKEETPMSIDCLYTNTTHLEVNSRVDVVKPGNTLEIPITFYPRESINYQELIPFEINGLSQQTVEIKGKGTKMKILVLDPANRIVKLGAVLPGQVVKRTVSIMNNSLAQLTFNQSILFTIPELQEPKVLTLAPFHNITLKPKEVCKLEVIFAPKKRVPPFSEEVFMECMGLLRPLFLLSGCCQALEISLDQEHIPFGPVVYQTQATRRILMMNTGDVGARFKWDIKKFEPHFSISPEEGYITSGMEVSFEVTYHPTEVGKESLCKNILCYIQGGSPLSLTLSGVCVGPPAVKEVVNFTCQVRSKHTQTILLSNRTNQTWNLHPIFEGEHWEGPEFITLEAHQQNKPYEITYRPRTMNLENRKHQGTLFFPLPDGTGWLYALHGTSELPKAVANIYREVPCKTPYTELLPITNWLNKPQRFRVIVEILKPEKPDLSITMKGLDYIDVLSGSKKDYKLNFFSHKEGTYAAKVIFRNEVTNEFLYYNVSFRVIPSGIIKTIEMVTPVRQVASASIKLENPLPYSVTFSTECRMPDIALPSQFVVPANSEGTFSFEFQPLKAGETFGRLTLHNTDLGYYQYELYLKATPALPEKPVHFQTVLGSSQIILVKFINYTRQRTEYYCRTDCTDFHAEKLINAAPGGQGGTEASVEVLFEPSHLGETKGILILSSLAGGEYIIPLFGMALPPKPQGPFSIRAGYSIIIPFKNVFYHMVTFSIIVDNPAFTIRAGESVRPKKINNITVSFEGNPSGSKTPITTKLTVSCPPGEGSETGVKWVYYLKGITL

Target	log2 fold change [1]	log2 fold change [2]	log2 fold change [3]	log2 fold change [4]	log2 fold change [5]	log2 fold change [6]	log2 fold change [7]	log2 fold change [8]	log2 fold change [9]	log2 fold change [10]
GOLPH3 (UniProt Q9H4A6)	-0.008	0.008	-0.071	0.044	-0.013	-0.065	-0.039	0.012	-0.023	-0.02
HMGA1 isoform 2 (UniProt P17096)	0.209	0.014	0.091	0.395	-0.099	0.289	0.168	-0.018	-0.064	-0.101
HADH isoform 2 (UniProt Q16836)	-0.028	0.049	0.288 (active)	0.031	0.008	0.124	0.032	-0.006	0.029	-0.031
HDAC10 (UniProt Q969S8)	-0.009	0.023	-0.104	0.032	0.144	0.245	-0.123	0.092	0.111	-0.001
HNRNPUL1 (UniProt M0R247)										-0.063
INTS8 (UniProt Q75QN2)	0.035	0.044	-0.072	0.049	0.021	0.003	-0.009	0.067	-0.035	-0.029
HMGA1 (UniProt P17096)	0.035	0.039	-0.012	0.014	-0.08	-0.018	0.032	-0.004	-0.025	-0.059
ITM2B (UniProt Q9Y287)	0.012	-0.028	0.023	-0.002	-0.031	0.015	-0.012	0.018		-0.024
HNRNPL, A0A3B3ITJ4									0.019	
HMGN5 (UniProt Q5JSK9)	-0.074	0.062		-0.036			0.076		-0.035	
HYDIN (UniProt Q4G0P3)			-0.034		0.219				-0.282	
GSE1 (UniProt Q14687)	-0.017	0.007	-0.064	0.036	-0.005	-0.093	-0.02	0.059	0.012	0.029
IFITM3 (UniProt Q01628)	0.068	0.055	0.049	-0.013	0.064	-0.069	-0.136	-0.044	-0.133	-0.051
HNRNPD (UniProt D6RF44)	-0.03	0.11		0.103		-0.061	0.12	-0.353		
ITPRIP (UniProt Q8IWB1)			-0.017		0.005					0.06
KARS1 (UniProt Q15046)	-0.017	-0.01	-0.031	-0.029	0.02	0.034	0.02	0.004	0.013	0.02
IPP (UniProt Q9Y573)			-0.244		0.03				-0.097	0.093
HECW2 (UniProt Q9P2P5)	-0.147	0.021	-0.031	-0.092	-0.103	-0.513 (active)	-0.041	-0.035		0.126
GSTM2 (UniProt P28161)	0.124	-0.007	0.027	0.007	-0.005		0.064		-0.052	-0.019
